Experimental data reported in PubChem BioAssay (NCI).
The panel holds about 83,000 compounds, 20% with a hit somewhere; the sample as a whole holds those more often.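 Assay: single dose, 48 h. Readout: percent growth (0 = no net growth; negative = cell death). Active: <10.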 Calls of active or inactive are those of the source.

Tests used:
Assay in all cases: NCI-60 one-dose screen, 48 h (100 = growth as untreated, 0 = no growth, -100 = all killed)
Conditions in all cases: 10 µM unless noted
NCI-H23 lung = tested on: NCI-H23 lung
NCI-H226 lung = tested on: NCI-H226 lung
NCI-H322M lung = tested on: NCI-H322M lung
HOP-62 NSCLC = tested on: HOP-62 NSCLC
NCI-H460 lung = tested on: NCI-H460 lung
HOP-92 NSCLC = tested on: HOP-92 NSCLC
A549/ATCC NSCLC = tested on: A549/ATCC NSCLC
786-0 renal = tested on: 786-0 renal
COLO 205 colon = tested on: COLO 205 colon
NCI-H522 lung = tested on: NCI-H522 lung

Measured: growth

COc1cc(Cn2c(-c3ccccc3)cc3c2-c2oncc2CC3)cc(OC)c1OC
inactive: NCI-H23 lung 48.4% | NCI-H226 lung 51% | HOP-62 NSCLC 39% | HOP-92 NSCLC 28% | A549/ATCC NSCLC 23.9% | 786-0 renal 32.7% | COLO 205 colon 14.5%
active: NCI-H322M lung -13.2% | NCI-H460 lung 9.75%

CCC(C)C1NC(=O)c2nc(oc2-c2ccccc2)-c2csc(n2)-c2csc(n2)-c2nc(oc2C)-c2coc(n2)CNC(=O)C(C(C)CC)NC1=O (stereo unspecified)
active: NCI-H23 lung -68.2% | NCI-H226 lung -55.8% | NCI-H322M lung -98.9% | HOP-62 NSCLC -57% | NCI-H460 lung -81.4% | HOP-92 NSCLC -83.3% | NCI-H522 lung -74.7% | 786-0 renal -73.1% | COLO 205 colon -77.3%

CC(=O)OC1Oc2cc(C)c(C)cc2-c2oc(=O)c(-c3cc4ccccc4oc3=O)cc21 (stereo unspecified)
inactive: NCI-H23 lung 85.6% | NCI-H226 lung 124% | NCI-H322M lung 126% | HOP-62 NSCLC 109% | NCI-H460 lung 108% | HOP-92 NSCLC 88.3% | A549/ATCC NSCLC 113% | 786-0 renal 79.7% | COLO 205 colon 121%

CCCCCCCCCCC(C(O)c1ccccc1)N1CCCCC1 (stereo unspecified)
active: HOP-62 NSCLC -75.3% | NCI-H460 lung -74.5% | HOP-92 NSCLC -14.8% | COLO 205 colon -76.3%
inactive: NCI-H23 lung 49.6% | NCI-H226 lung 33.6% | NCI-H322M lung 45.8% | NCI-H522 lung 18% | 786-0 renal 29%

Cc1ccc(NC(=O)c2[nH]c(SCCN(C)C)nc2-c2ccc(F)cc2)cc1C#Cc1cnc2cccnn12
active: HOP-62 NSCLC -8.9% | NCI-H460 lung -69.4% | A549/ATCC NSCLC 5.21% | 786-0 renal -67.1%
inactive: NCI-H23 lung 66.7% | NCI-H226 lung 55.9% | NCI-H322M lung 48.1% | HOP-92 NSCLC 80.4% | COLO 205 colon 81.1%

CNC(=O)c1cc(Oc2ccc(NC(=O)c3nc(S(C)(=O)=O)n(C)c3-c3ccc(F)cc3)cc2)ccn1
inactive: NCI-H23 lung 79.1% | NCI-H226 lung 87.4% | NCI-H322M lung 62.5% | HOP-62 NSCLC 91.3% | NCI-H460 lung 59.4% | HOP-92 NSCLC 77.3% | A549/ATCC NSCLC 82.5% | 786-0 renal 75.4% | COLO 205 colon 59.4%

CCCCN(CCCC)CCC(O)c1cc2ccc(C(F)(F)F)cc2c2cc(C(F)(F)F)ccc12 (stereo unspecified)
inactive: NCI-H23 lung 43.1% | NCI-H226 lung 83.1% | HOP-62 NSCLC 79.1% | A549/ATCC NSCLC 64.8% | 786-0 renal 42.4% | COLO 205 colon 33.3%
active: NCI-H460 lung 5.31% | HOP-92 NSCLC -4.55% | NCI-H522 lung 3.17%

Cc1cc(C)c2c(NC(=O)Nc3ccc(Cl)c(Cl)c3)n[nH]c2n1
inactive: NCI-H23 lung 101% | NCI-H226 lung 108% | HOP-62 NSCLC 105% | NCI-H460 lung 106% | HOP-92 NSCLC 117% | NCI-H522 lung 92.6% | A549/ATCC NSCLC 101% | COLO 205 colon 106%

Cc1ccccc1CNc1ncnc2[nH]ncc12
inactive: NCI-H23 lung 109% | NCI-H226 lung 91.9% | HOP-62 NSCLC 99.3% | NCI-H460 lung 104% | HOP-92 NSCLC 64.3% | NCI-H522 lung 47.7% | A549/ATCC NSCLC 91% | 786-0 renal 97.3% | COLO 205 colon 92.2%

Cc1cc(C#Cc2ccccc2)ccc1-n1c(/C=C/c2ccc(F)cc2)nc2ccccc2c1=O
inactive: NCI-H23 lung 71.5% | NCI-H226 lung 84.7% | HOP-62 NSCLC 122% | NCI-H460 lung 63.6% | HOP-92 NSCLC 39.2% | A549/ATCC NSCLC 68.5% | 786-0 renal 80.4% | COLO 205 colon 53.3%

COc1ccc(/C=C2\CCCC3=C2N=C2SC(C)=NN2C3c2ccc(OC)c(OC)c2)cc1OC (stereo unspecified)
inactive: NCI-H23 lung 35.5% | NCI-H226 lung 31% | HOP-62 NSCLC 23.1% | NCI-H460 lung 19.1% | HOP-92 NSCLC 37.2% | NCI-H522 lung 35.8% | A549/ATCC NSCLC 20.1% | 786-0 renal 53% | COLO 205 colon 22.2%

FC(F)(F)c1ccc(/C=N/Nc2nnc3n2N=C(c2ccc(Cl)cc2)CS3)cc1
active: HOP-92 NSCLC 3.52%
inactive: NCI-H23 lung 64.8% | NCI-H226 lung 20.7% | HOP-62 NSCLC 16.4% | NCI-H460 lung 43.9% | NCI-H522 lung 58.1% | A549/ATCC NSCLC 51.7% | 786-0 renal 27.6% | COLO 205 colon 89.3%

CC(=O)O[C@H]1[C@H](CC#CC#CC[C@@H]2C[C@]3(C)[C@H]4CC=C5[C@H]6[C@@H](C)[C@H](C)CC[C@]6(C(=O)NCCCCCCCCN)CC[C@@]5(C)[C@]4(C)CC[C@H]3C(C)(C)[C@H]2OC(C)=O)C[C@]2(C)[C@H]3CC=C4[C@H]5[C@@H](C)[C@H](C)CC[C@]5(C(=O)NCCCCCCCCN)CC[C@@]4(C)[C@]3(C)CC[C@H]2C1(C)C
active: NCI-H226 lung -83.5%
inactive: NCI-H23 lung 99.1% | HOP-62 NSCLC 96.7% | NCI-H460 lung 103% | HOP-92 NSCLC 92.3% | NCI-H522 lung 106% | A549/ATCC NSCLC 102% | 786-0 renal 103% | COLO 205 colon 114%

O=Cc1ccc2nc(C(Cl)(Cl)Cl)ccc2c1
inactive: NCI-H23 lung 92.4% | NCI-H226 lung 97% | HOP-62 NSCLC 104% | NCI-H460 lung 94.7% | HOP-92 NSCLC 91.8% | NCI-H522 lung 94.4% | A549/ATCC NSCLC 108% | 786-0 renal 99% | COLO 205 colon 115%

Cc1c(O)c(=O)n(-c2ccccc2)n1C
inactive: NCI-H23 lung 101% | NCI-H226 lung 100% | HOP-62 NSCLC 100% | NCI-H460 lung 118% | HOP-92 NSCLC 96.3% | NCI-H522 lung 110% | A549/ATCC NSCLC 105% | 786-0 renal 101% | COLO 205 colon 111%

CC(OC(=O)Nc1cccc(Cl)c1)C(=O)O (stereo unspecified)
inactive: NCI-H23 lung 97.9% | NCI-H226 lung 96.4% | HOP-62 NSCLC 86.7% | NCI-H460 lung 108% | HOP-92 NSCLC 92.2% | NCI-H522 lung 80.9% | A549/ATCC NSCLC 99.1% | 786-0 renal 96% | COLO 205 colon 113%

CCOc1ccc([C@@H]2[C@@H](Oc3ccccc3)C(=O)N2c2cc(OC)c(OC)c(OC)c2)cc1
active: NCI-H460 lung 7.32% | COLO 205 colon -47.2%
inactive: NCI-H23 lung 23.9% | NCI-H226 lung 41.5% | HOP-62 NSCLC 27.4% | HOP-92 NSCLC 63.3% | A549/ATCC NSCLC 23.1% | 786-0 renal 10.1%

COc1cc2nccc(Oc3ccc(NC(=O)C4(C(=O)Nc5ccc(F)cc5)CC4)cc3)c2cc1Oc1ccc(N)cn1
inactive: NCI-H23 lung 49.3% | NCI-H226 lung 36.5% | HOP-62 NSCLC 51.2% | NCI-H460 lung 31% | NCI-H522 lung 51.3% | A549/ATCC NSCLC 22.7% | 786-0 renal 39.1%
active: HOP-92 NSCLC -11.5% | COLO 205 colon 8.91%

CCCNC(=S)N/N=C(\C)c1ccccn1
inactive: NCI-H23 lung 35.7% | NCI-H226 lung 21.5% | HOP-62 NSCLC 44% | NCI-H460 lung 17.7% | HOP-92 NSCLC 37.2% | A549/ATCC NSCLC 31.7% | 786-0 renal 20.4% | COLO 205 colon 20.8%

Clc1ccccc1Nc1nnc(-c2ccncc2)s1
inactive: NCI-H23 lung 102% | NCI-H226 lung 101% | HOP-62 NSCLC 118% | NCI-H460 lung 99.7% | HOP-92 NSCLC 93.9% | NCI-H522 lung 98.6% | 786-0 renal 80.2% | COLO 205 colon 114%

CN1CCN(Cc2ccc(NC(=O)c3cncc(C#Cc4ccc(N)nc4)c3)cc2C(F)(F)F)CC1
active: NCI-H226 lung -47.3% | HOP-62 NSCLC 8.59% | NCI-H460 lung 6.66% | HOP-92 NSCLC -25.5% | COLO 205 colon -20.4%
inactive: NCI-H23 lung 17.4% | NCI-H522 lung 23.1% | A549/ATCC NSCLC 16.2% | 786-0 renal 21.6%

O=C(Cc1ccc(Nc2ccnc(C(F)(F)F)c2)cc1)N/N=C/c1ccccc1O
inactive: NCI-H23 lung 37.7% | NCI-H322M lung 32% | HOP-92 NSCLC 75.8% | NCI-H522 lung 22.5% | A549/ATCC NSCLC 36.2% | COLO 205 colon 14%
active: HOP-62 NSCLC -9.42% | NCI-H460 lung 3.37% | 786-0 renal 6.73%

CSC(=S)N/N=C(\C)c1ccccn1
active: NCI-H226 lung 5.78% | NCI-H322M lung 8.08% | NCI-H460 lung -18.1%
inactive: NCI-H23 lung 33.6% | HOP-62 NSCLC 21.6% | HOP-92 NSCLC 31.3% | A549/ATCC NSCLC 10.3% | 786-0 renal 16.9% | COLO 205 colon 24%

CCOc1cccc(/C=N/NC(=O)c2ccc(Nc3ccnc(C(F)(F)F)c3)cc2)c1O
inactive: NCI-H23 lung 28.2% | HOP-92 NSCLC 18.2% | A549/ATCC NSCLC 17.8%
active: NCI-H226 lung -16.7% | HOP-62 NSCLC -9.17% | NCI-H460 lung -3.48% | NCI-H522 lung 2.45% | 786-0 renal 3.12% | COLO 205 colon -9.24%

COc1cc2c(cc1OCCCOc1cc3c(cc1OC)C(=O)N1CCC[C@H]1C=N3)C=CC(C)(C)O2
inactive: NCI-H23 lung 107% | NCI-H226 lung 82.7% | HOP-62 NSCLC 101% | NCI-H460 lung 108% | HOP-92 NSCLC 66.3% | NCI-H522 lung 83.7% | A549/ATCC NSCLC 99.3% | 786-0 renal 102% | COLO 205 colon 103%

Cc1c(-c2ccc(-c3ccccc3F)cc2)nc2ccc(F)cc2c1C(=O)O
inactive: NCI-H23 lung 54.6% | NCI-H226 lung 65.4% | HOP-62 NSCLC 49.3% | NCI-H460 lung 10.6% | HOP-92 NSCLC 42.5% | NCI-H522 lung 34.3% | A549/ATCC NSCLC 34.7% | 786-0 renal 23% | COLO 205 colon 49.2%

N#Cc1ccc(NC(=O)Nc2nc3ccc(OC(F)(F)F)cc3s2)cc1
inactive: NCI-H226 lung 12.7%
active: NCI-H23 lung -22.1% | HOP-62 NSCLC 3.68% | NCI-H460 lung -3.29% | HOP-92 NSCLC -13.1% | NCI-H522 lung -33.5% | A549/ATCC NSCLC 3.01% | 786-0 renal -12.6% | COLO 205 colon -90.1%

C1=C\CCCCN2CC[C@H]3[C@H](CCCC/C=C\CCCN4C[C@@H](CCCCC/1)C[C@@H]3C4)C2
inactive: NCI-H23 lung 79.5% | NCI-H226 lung 110% | HOP-62 NSCLC 76.3% | NCI-H460 lung 51.8% | HOP-92 NSCLC 17.6% | NCI-H522 lung 47.8% | A549/ATCC NSCLC 48.9% | 786-0 renal 73.2%
active: COLO 205 colon -64.3%

C#CC[C@@H]1C[C@]2(C)[C@H]3CC[C@@H]4[C@H]5C(C(=C)C)CC[C@]5(C(=O)NCCCCN)CC[C@@]4(C)[C@]3(C)CC[C@H]2C(C)(C)[C@H]1OC(C)=O (stereo partly specified)
inactive: NCI-H23 lung 11.7% | NCI-H226 lung 96.1% | HOP-62 NSCLC 105% | HOP-92 NSCLC 42.2%
active: NCI-H460 lung -56.5% | NCI-H522 lung -64.4% | A549/ATCC NSCLC -54.1% | 786-0 renal -87.5% | COLO 205 colon -71.6%
